Most compounds without a hit are left out; they make up all but 7.9% or so of the library.
M1 antagonist = M1 muscarinic receptor (rat) antagonism; P08482; CHO-M1 cells, Fluo-4 calcium, ACh EC80 antagonist mode; active compounds read low; B-score at 10 µM; actives 3.4% (n = 64,000);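 active = calcium fluorescence response, raw or row-and-column corrected B-score, differing from the plate sample mean either way at a set confidence level, mostly lower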
PLAP activator = human PLAP activation. purified PLAP enzyme, luminescent substrate read-out; active compounds read high. activation fold at 20 µM. actives 1.2% (n = 96,000). AID 696; in the data active = activation fold above about 2
M1 ag = agonists of M1 muscarinic receptor; CHO-M1 cells, Fluo-4 calcium fluorescence, agonist mode; active compounds read high; B-score at 10 µM; actives 3% (n = 64,000); AID 626;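 active = fluorescence rise, raw or as B-score row- and column-corrected plate score, outside the 99.7% band of its plate's samples, either direction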
Cav32 inh = inhibitors of human Cav3.2 T-type calcium channel; O95180; Cav3.2-expressing cells, Fluo-4 calcium fluorescence FDSS; active compounds read low; B-score at 10 µM; actives 4% (n = 100,000); AID 449739;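 active = single-dose well whose peak fluorescence ratio is a statistical outlier from its plate by either plate-standardised score or position-corrected B-score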
Her2 expr inh = inhibitors of human Her2 kinase expression; P04626; SKBR-3 HER2 protein level, AlphaScreen, 18-24 h; active compounds read low; HER2 level % of control, % at 10 µM; actives 0.69% (n = 65,000); AID 645;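 active = HER2 level under 5% of the carrier-only control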;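 note: 100% = DMSO carrier and 0% = 500 nM PU-H71 HSP90 inhibitor; lower value means stronger loss of Her2 protein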
M1 antag conf = M1 muscarinic receptor (rat) antagonism, confirmed. calcium response (max-min fluorescence) at 10 µM. actives 43% (n = 1,700). shares compounds with M1 antagonist. CHO-M1 cells, Fluo-4 calcium, ACh EC80 antagonism; active compounds read low;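 active = calcium response below the same-plate mean of wells given acetylcholine alone at its 80%-effect dose, minus 3 SD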;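 note: raw fluorescence intensity difference in arbitrary instrument units and not normalized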
mGluR4 antag = acts on human mGluR4 in M1 antagonist selectivity test | shares compounds with M1 antagonist | CHO-mGluR4 calcium flux, Fluo-4 fluorescence, glutamate EC80; active compounds read low | fluorescence response (max-min) at 10 µM | actives 0.9% (n = 1,700) | AID 678;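 active = fluorescence response below the plate's average for near-maximal glutamate wells, less 3 SD of those wells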;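 note: raw unnormalized fluorescence span taken in the window right after glutamate addition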
Active calls of the source: *; · = no result given.

SMILES | M1 antagonist | PLAP activator | M1 ag | Cav32 inh | Her2 expr inh | M1 antag conf | mGluR4 antag
COC(=O)C[C@H]1c2cc(C(F)(F)F)ccc2S(=O)(=O)N1Cc1ccccc1OC | · | · | · | -0.97 | · | · | ·
CN1CCN(CC#CCn2c3ccccc3c3ccccc32)CC1 | -13* | 1.4 | 1.3 | 0.17 | 82 | 229* | 219
O=C(NC1CCCCC1)C1CCN(C(=O)NCc2ccccc2)CC1 | -1.4* | 1 | -0.21 | 0.42 | 113 | 671 | 215
COc1ccccc1Nc1nc(N)nc(CN2CCC(Cc3ccccc3)CC2)n1 | -2.4* | 1.6 | -0.3 | -5.2* | 124 | 452* | 228
CC1=CC(=C2C(=O)c3ccccc3C2=O)C=C(C)O1 | -1.1* | 1 | 0.093 | · | 90 | 546 | 204
CCC(=O)Nc1ccc(N2CCN(Cc3ccccc3F)CC2)cc1 | -2.6* | 1.2 | 0.55 | 0.61 | 193 | 630 | 226
Nc1nc(C2CCCN2S(=O)(=O)c2ccc(Cl)cc2)cs1 (centres undefined) | 1.2 | 0.8 | -0.3 | -0.29 | 97 | · | ·
COCCOc1ccc(C(F)(F)F)cc1Nc1nc2ccccc2o1 | 0.045 | 1.1 | 0.57 | -1.4 | 150 | · | ·
CCc1ccc(CNc2ccc3c(c2)ncn3C)cc1 | -2.7* | 1.1 | -0.29 | 1 | 78 | 627 | 248
Cc1ccc(OCC(=O)Nc2ccc(N3CCCC3)cc2)cc1C | -3.6* | 1.4 | -0.93 | 1.2 | 113 | 527 | 243
CCOC(=O)c1ccc(-n2c(=S)sc3c(=O)[nH]c(C)nc32)cc1 | 0.94 | 0.9 | -0.41 | -0.071 | 98 | · | ·
O=C(NCCCN1CCc2ccccc2C1)C1CCN(c2nnc(-n3cccc3)s2)CC1 | -2.9* | 1.6 | -0.096 | 2.5 | 94 | 337* | 209
COc1ccc(OCCSc2nnc(-c3ccc(OC)cc3)n2N)cc1 | · | 0.7 | · | 0.073 | · | · | ·
COc1ccccc1-n1c(C)nnc1SCC(=O)Nc1cccc(C(C)=O)c1 | -2.7* | 0.9 | -0.52 | 0.64 | 93 | 649 | 226
Cc1cc(C(=O)CSc2nnc(-c3cccnc3)n2-c2ccccc2F)c(C)n1CC1CCCO1 (centres undefined) | · | 1.4 | · | -0.0076 | · | · | ·
CCCN1C2CCCC1CC(NC(=O)c1ccccc1OCC)C2 (centres undefined) | -3.8* | 1 | 1 | -0.047 | 152 | 461* | 237
C=CCOC(=O)Nc1ccc(Cl)cc1NC(=O)OCC=C | -3.8* | 1 | 2.1 | -1.7 | 110 | 674 | 272
Cn1c(=O)[nH]c(=O)c2c1nc(N1CCC(Cc3ccccc3)CC1)n2Cc1ccccc1 | -0.12 | 1.1 | 1 | -0.79 | 54 | · | ·
CCC(C)NC(=O)CSc1nnc(-c2cc(-c3cccs3)nc3ccccc23)o1 (centres undefined) | · | 1.5 | · | -0.052 | · | · | ·
COc1ccccc1S(=O)(=O)Cc1ccc(C(=O)NC(C)c2ccc3c(c2)OCCO3)o1 (centres undefined) | -0.065 | 1.3 | 2 | 0.57 | 86 | · | ·
Cn1c(-c2ccc3c(c2)OCO3)cnc1NCc1ccccc1 | -5.3* | 1.2 | 0.077 | -2.7 | 54 | 295* | 182
Cc1nc(NC2=NCN(CCN3CCOCC3)CN2)nc2c(C)cccc12 | -0.66 | · | 0.52 | · | 113 | · | ·
c1cncc(-c2nc(-c3ccco3)cs2)c1 | -0.013 | 1.6 | 0.14 | -0.18 | 85 | · | ·
COc1nc(Nc2ccc(OC)c(Cl)c2)nc(OC)n1 | -1.2* | 0.9 | -0.11 | 1.3 | 71 | 603 | 255
Cc1cc(C)n(-c2nc(Nc3ccccc3)nc(-n3nc(C)cc3C)n2)n1 | 0.79 | 1.1 | -0.52 | 0.46 | 94 | · | ·
SMILES | M1 antagonist | PLAP activator | M1 ag | Cav32 inh | Her2 expr inh | M1 antag conf | mGluR4 antag
CC(C)(C)C(=O)OCC1OC(n2cnc(C(N)=O)n2)C(O)C1O (centres undefined) | -11* | 1 | -0.64 | -0.2 | 92 | 578 | 202
CC(=O)N(CN1C(=O)c2ccccc2C1=O)c1ccccc1 | -0.89 | 1 | 1 | 0.76 | 108 | · | ·
COCCCn1c(=N)c(C(=O)NCC2CCCO2)cc2c(=O)n3ccccc3nc21 (centres undefined) | -0.66 | 1.7 | 0.83 | -0.33 | 112 | · | ·
CN(C)CCCN1c2ccccc2CCc2ccccc21 | · | · | · | -1.1 | 103 | · | 257
O=C(CN1CCN(Cc2ccc3c(c2)OCO3)CC1)N1CCc2[nH]c3ccc(F)cc3c2C1 | -3.8* | 1.6 | -0.93 | -0.0036 | 76 | 477 | 210
CN(c1ccc(C(=O)O)cc1)S(=O)(=O)c1ccccc1 | · | 1.1 | · | -0.4 | 104 | · | ·
CC1CCCCN1CCNC(=O)c1cc2c(-c3ccccc3F)nn(C)c2s1 (centres undefined) | -5.5* | 1.5 | -0.1 | 1.2 | 97 | 374* | 207
O=C(CCNS(=O)(=O)c1cccc2nsnc12)Nc1ccc2c(c1)OCCO2 | -0.14 | 0.8 | -0.0029 | 0.41 | 95 | · | ·
Cc1cc(C(=O)CSc2nncs2)c(C)n1-c1c(C)n(C)n(-c2ccccc2)c1=O | -9.1* | 1.4 | -2.4 | 0.35 | 102 | 215* | 195
CC12CCC(C(=O)N(CC(O)CN3CCCCC3)C1=O)C2(C)C (centres undefined) | · | 0.9 | · | -0.33 | · | · | ·
CN(C)S(=O)(=O)N(Cc1ccc(Br)cc1)c1ccccc1 | -2.2* | 1.1 | 0 | -2.9 | 151 | 506 | 240
CCn1c(SCC(N)=O)nnc1-c1cc2c(C)nn(-c3ccccc3)c2s1 | -2.7* | 1.5 | 0.75 | 0.55 | 88 | 489 | 160*
COc1cc2c(cc1OC)C1Cc3ccc(OC)c(OC)c3C[N+]1([O-])CC2 (centres undefined) | · | · | · | 0.21 | · | · | ·
Cc1ccccc1NC(=S)NNC(=O)c1csc2c1CCC(C)C2 (centres undefined) | · | 1.4 | · | -2.5 | · | · | ·
CN(C)c1nc(C(=O)Nc2ccccc2)nc(N(C)C)n1 | -0.5 | 0.7 | 0.042 | 0.012 | 98 | · | ·
CN(C)c1ccnc(N(Cc2ccccc2)Cc2ccccc2)c1C#N | · | 0.9 | · | -1.1 | · | · | ·
CCC1Oc2ccccc2N(CC(=O)Nc2ccc(OC)cc2OC)C1=O (centres undefined) | 0.8 | 1 | -0.051 | 0.0051 | 111 | · | ·
Cc1oc(/C=N/NC(=O)CN(c2ccccc2Br)S(C)(=O)=O)cc1Br | · | 1 | · | -2.2 | · | · | ·
CCOC(=O)c1oc2ccccc2c1NC(=O)COc1cccc(OC)c1 | 0.38 | 0.9 | 1.1 | -0.067 | 93 | · | ·
CCCc1cc(=O)[nH]c(SCC(=O)c2cc(C)n(CCOC)c2C)n1 | -3.6* | 1.2 | 0.082 | -0.16 | 80 | 537 | 198
Cc1ccc2nc(NC3=NCN(CCN4CCOCC4)CN3)nc(C)c2c1 | -2.6* | · | 0.77 | · | 76 | 317* | 233
Oc1c(CN2CCN(c3ccccn3)CC2)cc(Cl)c2cccnc12 | -1.9* | 1.8 | -3.1 | -2.8 | 53 | 577 | 271
Cc1cc2c(cc(C(=O)NCc3cccnc3)n2Cc2ccc(Cl)cc2)o1 | -0.022 | 1.2 | -0.12 | -2.3 | 108 | · | ·

High-throughput results deposited in PubChem BioAssay by several laboratories.
